Assays:
Assay in all cases: log2 ratio of Biotin-Ahx-Ub-VS probe labelling (fragment/DMSO); higher = less target engagement (more negative = stronger competition), active = hit call of the paper (q ≤ 0.05, log2 ratio ≤ -1)
Conditions in all cases: compound concentration: 200 uM; treatment time: 3 h
[1] = target: T1, USP42 (UniProt Q9H9J4)
T1 sequence (whole entry): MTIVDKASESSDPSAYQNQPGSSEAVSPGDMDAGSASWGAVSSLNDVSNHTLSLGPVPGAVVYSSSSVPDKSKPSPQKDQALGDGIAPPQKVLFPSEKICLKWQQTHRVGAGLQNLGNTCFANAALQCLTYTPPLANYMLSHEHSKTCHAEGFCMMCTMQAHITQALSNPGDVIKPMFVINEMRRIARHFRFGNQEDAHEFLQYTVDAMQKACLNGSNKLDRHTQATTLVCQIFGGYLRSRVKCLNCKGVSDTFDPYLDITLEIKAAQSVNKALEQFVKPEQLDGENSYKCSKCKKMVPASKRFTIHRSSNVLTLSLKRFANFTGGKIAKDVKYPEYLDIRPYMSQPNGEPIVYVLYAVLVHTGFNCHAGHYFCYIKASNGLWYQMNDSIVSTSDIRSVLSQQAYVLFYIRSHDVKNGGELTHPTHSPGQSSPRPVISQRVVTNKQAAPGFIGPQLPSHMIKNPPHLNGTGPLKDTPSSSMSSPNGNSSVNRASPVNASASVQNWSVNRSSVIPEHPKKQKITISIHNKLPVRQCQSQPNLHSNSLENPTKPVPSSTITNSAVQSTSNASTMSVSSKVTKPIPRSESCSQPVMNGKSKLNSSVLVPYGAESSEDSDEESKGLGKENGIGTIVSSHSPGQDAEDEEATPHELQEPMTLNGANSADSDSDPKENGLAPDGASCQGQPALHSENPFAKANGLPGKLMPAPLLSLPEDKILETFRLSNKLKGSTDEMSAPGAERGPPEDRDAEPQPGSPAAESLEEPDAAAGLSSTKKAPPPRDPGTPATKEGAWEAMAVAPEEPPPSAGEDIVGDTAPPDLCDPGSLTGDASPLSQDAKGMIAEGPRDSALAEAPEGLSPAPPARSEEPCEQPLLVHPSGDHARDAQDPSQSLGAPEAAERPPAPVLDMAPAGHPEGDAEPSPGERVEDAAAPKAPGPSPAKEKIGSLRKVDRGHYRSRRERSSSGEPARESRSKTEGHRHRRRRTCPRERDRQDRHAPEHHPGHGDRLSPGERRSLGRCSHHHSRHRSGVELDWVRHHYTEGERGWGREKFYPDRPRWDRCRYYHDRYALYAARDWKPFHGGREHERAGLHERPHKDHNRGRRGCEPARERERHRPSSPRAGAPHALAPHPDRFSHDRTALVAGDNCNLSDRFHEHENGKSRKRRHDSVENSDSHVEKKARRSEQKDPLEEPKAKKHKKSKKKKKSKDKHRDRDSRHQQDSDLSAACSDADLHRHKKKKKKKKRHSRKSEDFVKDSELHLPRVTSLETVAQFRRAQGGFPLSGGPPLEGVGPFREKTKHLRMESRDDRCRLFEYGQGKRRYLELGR
Summary of the method: (§1)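 Fragment (200 µM) or vehicle was incubated for 3 h with triplicate HEK293T lysate samples of 495 µg, which were then treated with Biotin-Ahx-Ub-VS at 0.5 µM final for 1 h. Labelled DUBs were enriched on NeutrAvidin, digested with LysC and trypsin, and analysed by diaPASEF LC-MS/MS. Values are average log2 fragment/vehicle ratios from an unpaired t-test on global-median-normalised Spectronaut label-free quantities, using proteins with ≥2 unique peptides.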

[2] = target: USP46 (UniProt P62068)
Summary of the method: as §1

[3] = target: T2, USP47 (UniProt Q96K76)
T2 sequence (whole entry): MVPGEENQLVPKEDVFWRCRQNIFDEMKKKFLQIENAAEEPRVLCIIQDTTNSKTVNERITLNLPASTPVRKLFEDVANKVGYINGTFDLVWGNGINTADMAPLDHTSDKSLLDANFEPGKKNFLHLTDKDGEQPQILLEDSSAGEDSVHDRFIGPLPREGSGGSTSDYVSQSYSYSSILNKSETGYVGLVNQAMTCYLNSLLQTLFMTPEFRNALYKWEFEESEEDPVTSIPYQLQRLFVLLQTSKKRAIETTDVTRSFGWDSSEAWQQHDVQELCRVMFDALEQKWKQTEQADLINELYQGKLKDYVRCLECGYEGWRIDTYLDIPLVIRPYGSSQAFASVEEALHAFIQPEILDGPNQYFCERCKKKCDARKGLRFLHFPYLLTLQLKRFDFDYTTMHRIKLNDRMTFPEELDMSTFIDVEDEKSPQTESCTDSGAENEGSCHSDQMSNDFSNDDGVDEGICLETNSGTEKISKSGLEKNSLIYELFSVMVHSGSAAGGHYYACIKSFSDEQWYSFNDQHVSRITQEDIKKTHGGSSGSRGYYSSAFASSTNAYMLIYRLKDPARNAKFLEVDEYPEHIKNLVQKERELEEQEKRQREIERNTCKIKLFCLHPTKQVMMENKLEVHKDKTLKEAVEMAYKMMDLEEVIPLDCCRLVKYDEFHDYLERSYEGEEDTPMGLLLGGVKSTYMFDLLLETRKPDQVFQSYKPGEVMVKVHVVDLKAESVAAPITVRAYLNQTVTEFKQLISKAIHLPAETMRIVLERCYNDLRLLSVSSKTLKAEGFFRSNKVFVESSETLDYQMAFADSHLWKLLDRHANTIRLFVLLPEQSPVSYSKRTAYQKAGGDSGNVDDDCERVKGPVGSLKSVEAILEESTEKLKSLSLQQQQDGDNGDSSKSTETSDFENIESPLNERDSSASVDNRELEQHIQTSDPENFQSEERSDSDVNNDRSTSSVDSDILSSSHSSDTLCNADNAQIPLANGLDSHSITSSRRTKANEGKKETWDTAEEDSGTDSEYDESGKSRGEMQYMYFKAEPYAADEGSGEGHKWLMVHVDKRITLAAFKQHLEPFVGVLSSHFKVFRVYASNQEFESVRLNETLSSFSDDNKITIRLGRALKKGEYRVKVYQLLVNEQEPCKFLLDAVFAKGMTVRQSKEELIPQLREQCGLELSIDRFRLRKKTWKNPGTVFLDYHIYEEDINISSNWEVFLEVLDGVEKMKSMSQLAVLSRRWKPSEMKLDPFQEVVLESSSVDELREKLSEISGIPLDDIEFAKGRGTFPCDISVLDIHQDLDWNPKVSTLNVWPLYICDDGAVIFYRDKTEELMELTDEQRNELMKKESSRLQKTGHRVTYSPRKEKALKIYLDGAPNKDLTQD
Summary of the method: as §1

[4] = target: T3, USP48 (UniProt Q86UV5)
T3 sequence (whole entry): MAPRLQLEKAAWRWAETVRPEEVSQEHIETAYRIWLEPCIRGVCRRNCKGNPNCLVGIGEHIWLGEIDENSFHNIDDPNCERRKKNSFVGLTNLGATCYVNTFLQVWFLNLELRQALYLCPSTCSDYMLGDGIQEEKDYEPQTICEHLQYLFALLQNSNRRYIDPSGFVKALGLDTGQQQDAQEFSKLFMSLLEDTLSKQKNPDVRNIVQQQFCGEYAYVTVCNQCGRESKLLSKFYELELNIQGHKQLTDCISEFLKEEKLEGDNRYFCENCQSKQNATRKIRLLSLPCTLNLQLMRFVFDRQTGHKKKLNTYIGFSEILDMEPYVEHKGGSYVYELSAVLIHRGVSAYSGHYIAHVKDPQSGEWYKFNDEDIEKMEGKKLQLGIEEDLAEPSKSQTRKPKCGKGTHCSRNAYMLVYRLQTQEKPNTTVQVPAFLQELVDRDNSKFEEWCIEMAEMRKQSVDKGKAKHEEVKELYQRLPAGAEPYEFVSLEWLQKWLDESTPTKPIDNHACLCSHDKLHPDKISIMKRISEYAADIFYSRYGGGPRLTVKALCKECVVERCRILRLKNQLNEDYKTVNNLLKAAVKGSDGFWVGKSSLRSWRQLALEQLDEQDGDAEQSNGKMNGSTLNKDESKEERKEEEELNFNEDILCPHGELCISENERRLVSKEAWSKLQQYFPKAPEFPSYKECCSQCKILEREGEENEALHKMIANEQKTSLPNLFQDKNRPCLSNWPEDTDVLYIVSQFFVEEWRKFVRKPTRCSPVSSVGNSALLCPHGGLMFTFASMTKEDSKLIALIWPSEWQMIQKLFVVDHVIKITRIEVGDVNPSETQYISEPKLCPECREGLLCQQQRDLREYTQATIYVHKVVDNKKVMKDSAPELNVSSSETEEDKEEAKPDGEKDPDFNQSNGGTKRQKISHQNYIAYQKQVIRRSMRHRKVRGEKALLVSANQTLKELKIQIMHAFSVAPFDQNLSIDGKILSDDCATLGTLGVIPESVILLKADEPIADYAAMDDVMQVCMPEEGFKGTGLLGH
Summary of the method: as §1

[5] = target: T4, USP5 (UniProt P45974)
T4 sequence (whole entry): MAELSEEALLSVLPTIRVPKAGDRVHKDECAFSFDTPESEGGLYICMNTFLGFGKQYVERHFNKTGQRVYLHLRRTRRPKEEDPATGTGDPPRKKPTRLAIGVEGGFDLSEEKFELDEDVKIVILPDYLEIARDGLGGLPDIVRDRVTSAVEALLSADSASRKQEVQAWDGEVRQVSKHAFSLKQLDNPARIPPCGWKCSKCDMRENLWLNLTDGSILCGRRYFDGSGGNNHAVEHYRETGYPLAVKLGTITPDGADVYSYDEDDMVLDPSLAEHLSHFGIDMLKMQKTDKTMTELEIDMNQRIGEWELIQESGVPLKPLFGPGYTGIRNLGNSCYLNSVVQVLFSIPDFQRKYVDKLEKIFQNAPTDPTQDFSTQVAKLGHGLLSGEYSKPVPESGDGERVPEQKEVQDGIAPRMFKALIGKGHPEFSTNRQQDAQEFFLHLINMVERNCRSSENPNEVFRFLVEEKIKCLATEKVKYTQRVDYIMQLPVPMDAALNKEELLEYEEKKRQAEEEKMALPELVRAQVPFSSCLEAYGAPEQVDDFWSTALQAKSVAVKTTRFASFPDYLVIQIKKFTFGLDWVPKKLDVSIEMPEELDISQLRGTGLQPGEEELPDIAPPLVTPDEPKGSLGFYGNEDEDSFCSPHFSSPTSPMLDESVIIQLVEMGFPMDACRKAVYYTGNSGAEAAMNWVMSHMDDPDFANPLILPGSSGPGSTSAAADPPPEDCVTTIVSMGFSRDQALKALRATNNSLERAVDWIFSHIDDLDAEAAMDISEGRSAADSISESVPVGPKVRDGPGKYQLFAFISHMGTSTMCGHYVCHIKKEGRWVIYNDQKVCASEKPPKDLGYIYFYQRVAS
Summary of the method: as §1

[6] = target: USP54 (UniProt Q70EL1)
Summary of the method: as §1

[7] = target: USP7 (UniProt Q93009)
Summary of the method: as §1

[8] = target: T5, USP8 (UniProt P40818)
T5 sequence (whole entry): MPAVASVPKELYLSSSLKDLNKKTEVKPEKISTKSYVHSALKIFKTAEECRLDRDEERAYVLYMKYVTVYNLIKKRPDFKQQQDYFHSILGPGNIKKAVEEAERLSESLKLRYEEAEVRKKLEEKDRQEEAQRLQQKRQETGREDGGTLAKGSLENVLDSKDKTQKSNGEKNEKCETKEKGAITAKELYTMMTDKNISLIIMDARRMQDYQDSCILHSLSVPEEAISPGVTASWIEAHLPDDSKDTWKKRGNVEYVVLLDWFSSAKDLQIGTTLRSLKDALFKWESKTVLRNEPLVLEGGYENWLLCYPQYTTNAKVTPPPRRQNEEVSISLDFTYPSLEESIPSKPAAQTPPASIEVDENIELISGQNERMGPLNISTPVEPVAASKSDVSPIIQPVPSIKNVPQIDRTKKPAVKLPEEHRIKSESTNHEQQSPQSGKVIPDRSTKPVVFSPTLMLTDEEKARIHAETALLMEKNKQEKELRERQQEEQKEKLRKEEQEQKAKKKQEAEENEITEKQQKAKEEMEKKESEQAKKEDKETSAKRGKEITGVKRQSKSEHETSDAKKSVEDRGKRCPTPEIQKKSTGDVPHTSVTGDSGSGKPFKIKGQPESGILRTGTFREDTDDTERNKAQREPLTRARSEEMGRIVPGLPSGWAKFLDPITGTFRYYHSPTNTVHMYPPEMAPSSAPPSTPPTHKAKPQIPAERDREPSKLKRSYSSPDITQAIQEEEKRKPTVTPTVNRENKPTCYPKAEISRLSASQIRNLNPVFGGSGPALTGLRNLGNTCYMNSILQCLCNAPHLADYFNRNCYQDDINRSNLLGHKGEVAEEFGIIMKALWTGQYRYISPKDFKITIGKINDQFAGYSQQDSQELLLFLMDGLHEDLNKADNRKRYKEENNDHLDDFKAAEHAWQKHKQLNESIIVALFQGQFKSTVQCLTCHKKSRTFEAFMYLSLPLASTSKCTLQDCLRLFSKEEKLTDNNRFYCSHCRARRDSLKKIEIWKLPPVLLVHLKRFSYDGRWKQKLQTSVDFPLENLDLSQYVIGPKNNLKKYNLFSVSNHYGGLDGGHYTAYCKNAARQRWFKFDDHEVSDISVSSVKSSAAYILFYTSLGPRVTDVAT
Summary of the method: as §1

Measured: log2 ratio of Biotin-Ahx-Ub-VS probe labelling

USP46, sequence (P62068 whole entry): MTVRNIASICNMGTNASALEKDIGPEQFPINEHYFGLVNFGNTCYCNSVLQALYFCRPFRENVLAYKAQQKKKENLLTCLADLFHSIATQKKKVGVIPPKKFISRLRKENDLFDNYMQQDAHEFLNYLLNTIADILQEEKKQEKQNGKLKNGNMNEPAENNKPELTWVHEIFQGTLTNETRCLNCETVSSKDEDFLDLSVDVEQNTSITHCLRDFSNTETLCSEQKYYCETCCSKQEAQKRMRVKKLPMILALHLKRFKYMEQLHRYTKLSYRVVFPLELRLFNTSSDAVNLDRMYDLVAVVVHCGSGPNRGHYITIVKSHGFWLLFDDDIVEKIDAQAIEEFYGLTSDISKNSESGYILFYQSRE
USP54, sequence (Q70EL1 whole entry): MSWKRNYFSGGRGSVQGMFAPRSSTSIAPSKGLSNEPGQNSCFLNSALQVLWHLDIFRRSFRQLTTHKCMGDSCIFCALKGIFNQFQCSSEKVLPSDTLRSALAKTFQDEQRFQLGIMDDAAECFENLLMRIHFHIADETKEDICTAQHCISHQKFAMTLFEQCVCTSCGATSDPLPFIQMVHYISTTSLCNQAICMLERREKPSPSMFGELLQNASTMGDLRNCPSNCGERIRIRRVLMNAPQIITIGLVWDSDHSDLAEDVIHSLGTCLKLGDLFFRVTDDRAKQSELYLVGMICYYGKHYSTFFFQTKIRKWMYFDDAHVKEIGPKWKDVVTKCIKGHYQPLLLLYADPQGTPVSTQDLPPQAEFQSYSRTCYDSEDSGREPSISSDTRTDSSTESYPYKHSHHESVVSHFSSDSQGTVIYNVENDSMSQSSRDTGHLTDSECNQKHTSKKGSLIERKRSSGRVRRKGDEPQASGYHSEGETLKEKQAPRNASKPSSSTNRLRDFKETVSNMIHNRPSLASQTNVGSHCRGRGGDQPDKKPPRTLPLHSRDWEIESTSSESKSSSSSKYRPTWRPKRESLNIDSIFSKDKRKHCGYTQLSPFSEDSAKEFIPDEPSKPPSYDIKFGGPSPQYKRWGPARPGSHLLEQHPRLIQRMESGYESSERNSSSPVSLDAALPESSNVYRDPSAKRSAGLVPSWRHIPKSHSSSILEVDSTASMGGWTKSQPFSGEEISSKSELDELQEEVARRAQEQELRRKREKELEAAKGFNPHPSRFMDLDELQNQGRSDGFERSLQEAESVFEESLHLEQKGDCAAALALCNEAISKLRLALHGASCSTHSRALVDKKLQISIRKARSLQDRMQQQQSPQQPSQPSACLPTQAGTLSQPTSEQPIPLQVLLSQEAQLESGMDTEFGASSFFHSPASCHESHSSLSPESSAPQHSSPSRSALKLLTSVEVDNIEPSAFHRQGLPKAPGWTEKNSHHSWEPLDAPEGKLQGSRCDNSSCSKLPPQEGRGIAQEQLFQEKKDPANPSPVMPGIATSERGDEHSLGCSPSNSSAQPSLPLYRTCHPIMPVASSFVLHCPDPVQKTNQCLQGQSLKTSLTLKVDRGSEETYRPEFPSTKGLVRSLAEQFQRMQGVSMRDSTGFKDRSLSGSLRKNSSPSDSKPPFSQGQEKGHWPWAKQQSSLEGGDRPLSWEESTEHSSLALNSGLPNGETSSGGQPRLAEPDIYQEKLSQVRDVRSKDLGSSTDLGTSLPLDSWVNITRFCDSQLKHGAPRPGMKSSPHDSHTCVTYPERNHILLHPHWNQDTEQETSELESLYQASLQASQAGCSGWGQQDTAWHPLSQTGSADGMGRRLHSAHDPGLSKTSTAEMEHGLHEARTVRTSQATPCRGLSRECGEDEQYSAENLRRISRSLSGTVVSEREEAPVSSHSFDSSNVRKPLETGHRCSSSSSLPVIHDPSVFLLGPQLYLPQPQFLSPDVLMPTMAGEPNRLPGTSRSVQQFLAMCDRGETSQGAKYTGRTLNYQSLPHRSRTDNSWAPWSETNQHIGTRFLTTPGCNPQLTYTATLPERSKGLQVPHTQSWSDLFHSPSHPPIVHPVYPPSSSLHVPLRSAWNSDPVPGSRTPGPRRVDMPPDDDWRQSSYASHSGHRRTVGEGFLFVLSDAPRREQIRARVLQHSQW
USP7, sequence (Q93009 whole entry, looked up): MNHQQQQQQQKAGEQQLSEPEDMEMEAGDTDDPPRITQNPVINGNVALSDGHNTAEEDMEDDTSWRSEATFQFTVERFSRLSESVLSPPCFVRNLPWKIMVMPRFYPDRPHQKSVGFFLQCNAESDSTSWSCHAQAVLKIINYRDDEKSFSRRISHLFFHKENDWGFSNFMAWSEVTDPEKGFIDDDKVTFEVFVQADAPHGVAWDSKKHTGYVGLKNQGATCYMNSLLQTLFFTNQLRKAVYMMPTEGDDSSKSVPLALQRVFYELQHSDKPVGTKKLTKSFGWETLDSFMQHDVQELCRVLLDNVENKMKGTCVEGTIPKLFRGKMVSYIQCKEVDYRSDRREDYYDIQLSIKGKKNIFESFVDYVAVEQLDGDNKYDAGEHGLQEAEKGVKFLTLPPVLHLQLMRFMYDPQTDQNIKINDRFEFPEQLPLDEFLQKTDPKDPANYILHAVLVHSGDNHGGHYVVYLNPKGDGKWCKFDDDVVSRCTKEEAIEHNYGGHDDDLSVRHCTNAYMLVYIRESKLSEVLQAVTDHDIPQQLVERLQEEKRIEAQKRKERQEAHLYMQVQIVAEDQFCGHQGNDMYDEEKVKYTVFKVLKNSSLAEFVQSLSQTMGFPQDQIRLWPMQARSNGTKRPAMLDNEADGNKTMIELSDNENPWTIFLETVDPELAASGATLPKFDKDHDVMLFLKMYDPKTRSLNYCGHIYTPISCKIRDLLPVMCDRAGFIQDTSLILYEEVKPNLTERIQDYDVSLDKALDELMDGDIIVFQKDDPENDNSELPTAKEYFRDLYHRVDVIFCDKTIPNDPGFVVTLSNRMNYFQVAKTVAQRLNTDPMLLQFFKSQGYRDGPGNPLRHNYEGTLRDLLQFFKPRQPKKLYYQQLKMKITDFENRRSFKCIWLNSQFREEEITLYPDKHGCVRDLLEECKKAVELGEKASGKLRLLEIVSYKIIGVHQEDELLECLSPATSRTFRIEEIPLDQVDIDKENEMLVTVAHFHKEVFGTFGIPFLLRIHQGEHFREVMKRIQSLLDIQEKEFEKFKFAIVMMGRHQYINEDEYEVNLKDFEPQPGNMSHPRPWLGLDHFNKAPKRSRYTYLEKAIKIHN

C[C@H]1CN(C(=O)CCl)CCN1C(=O)c1cnn(C)c1.Cl
inactive: [1] 0.109 | [2] -0.0724 | [3] -0.522 | [4] -0.436 | [5] 0.184 | [6] -0.0291 | [7] -0.353 | [8] -0.184

Reference: the supplement of paper PMC11732987, “Enantioselective OTUD7B fragment discovery through chemoproteomics screening and high-throughput optimisation” (Communications Chemistry, 2025)
